Here are results for four compounds from PubChem BioAssay.

Several values for one entry are separate records, joined by “and”; a condition that tells them apart may be missing. Equal values may be shown once. Activity calls are given as the source filed them.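 How the source made its calls, unless noted: active means thallium flux through the channel raised or lowered by more than 3 SD from vehicle-only wells, actives on both sides; inactive means the rest.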

One may read the inhibition as the drop in the measured response relative to a control, in per cent.

Assay [1] is described as follows: Wnt pathway potentiators raising nuclear beta-catenin – imaging, WNT3A-conditioned medium, mouse C2C12, NPC library, primary screen (AID 1117326; in the data active means nuclear beta-catenin stimulation mostly above about 4.2%, no sharp cut-off; inactive means mostly below about 10%). The note with it: stronger effect = higher value.
A short description of assay [2]: stimulators of insulin release from INS-1E, primary screen, cell-based, 5 mM glucose, NPC library (AID 1117329;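 active means compound raises insulin release from rat beta cells at 5 mM glucose, no numeric limit stated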). The note with it: rat INS-1E insulin secretion, at 10 µM, stronger effect = higher value.
The nature of assay [3]: growth inhibition of GSK3B-pretreated HCT116 cells – cell-based, CellTiter-Glo, 0.2 to 20 µM (AID 1117336;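 active means compounds lowering colon cancer cell viability after pretreatment blocking the GSK3B kinase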). The note with it: HCT116 viability after GSK3B inhibitor, at 20 µM, stronger effect = higher value.
Assay [4] in a line: inhibition of endothelial tube formation, primary screen, imaging, VEGF stimulated, CD31 staining, tube area, NPC library (AID 1117340;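 active means compound that reduces growth-factor-driven endothelial tube area in a mixed cell culture, no cutoff stated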). The settings on record: VEGF-stimulated ADSC/ECFC co-culture, at 10 µM, stronger effect = higher value.
Assay [5] can be described thus: GLP1 release stimulators, primary, NCI-H716, NPC library (AID 1117341;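 active means compound raises GLP1 secretion from the human gut endocrine cells, with no numeric limit stated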). The note with it: NCI-H716 cells, at 10 µM, stronger effect = higher value.
A short description of assay [6]: HCT116 colon cancer cell growth inhibition, primary screen, CellTiter-Glo luminescence, NPC library (AID 1117342;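 active means compounds that lower survival of HCT116 colon cancer cells in the luminescence readout, no numeric limit stated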). The settings on record: at 20 µM (top of the series). Background: Cellular ATP, detected with luciferase, serves as a proxy for viable cell number.
A short description of assay [7]: reduced SW480 viability measured with CellTiter-Glo, NPC library, primary (AID 1117343;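 active means compounds that lower viability of the colon cancer cells in the luminescence readout, with no numeric limit stated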). The note with it: CellTiter-Glo luminescence; at 20 µM (top of the series).
A short description of assay [8]: NPC library primary testing for decreased DLD-1 cell viability via CellTiter-Glo (AID 1117346;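 active means compounds that lower survival of DLD-1 colon cancer cells in the luminescence readout, no cutoff given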). The settings on record: DLD-1 viability, CellTiter-Glo luminescence; at 20 µM (top of the series).
Assay [9] addresses 6-phosphogluconate dehydrogenase, decarboxylating (Homo sapiens) (UniProt P52209). Briefly: inhibition of human phosphogluconate dehydrogenase – biochemical, recombinant enzyme, NADPH absorbance, primary screen (AID 1159550;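 active means at least 20% inhibition of 6-phosphogluconate dehydrogenase activity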). The settings on record: recombinant 6PGD, NADPH absorbance 341 nm; at 10 µM; stronger effect = higher value.
Assay [10] in a line: EMT-state selective cytotoxicity in co-culture – imaging, PC-3E GFP, TEM4-18 mCherry, primary screen (AID 1345086;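 active means compounds killing one labelled cell type while sparing the other, by normalised counts and ratio limits, not self-fluorescent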;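 on all read-outs here: cells exposed to compound for 72 h before imaging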;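 on red/green cell ratio (normalised): normalised mesenchymal count divided by normalised epithelial count so high means epithelial killing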). The settings on record: PC-3E GFP / TEM4-18 mCherry co-culture, imaging cell counts, at 1 µM; for red/green cell ratio (normalised): actives lie on both sides, counts scaled to control wells, 1 = unselective.
Assay [11] is described as follows: viability loss with induced miR-34 in A549 – imaging, A549 dox-inducible miR-34, nuclei and caspase counts, primary screen (AID 1347080;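 active means compounds whose cell count with miR-34 switched on is under 0.7 times the count with it off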). The note with it: A549 miR-34 inducible, Hoechst nuclei count, 48 h.
Assay [12] in a line: MELAS cybrid and Rieske KO viability enhancers – cell-based, MELAS cybrids, Rieske KO mouse fibroblasts, CellTiter-Glo, primary screen (AID 1508586;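 active means mean z-score across replicates of 1.96 or higher in either the MELAS or the Rieske mutant cell line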;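 further: z relative to plate mean and SD of compound and empty wells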). The settings on record: low glucose.
Assay [13] deals with NAD(+) hydrolase SARM1 (Homo sapiens) (UniProt Q6SZW1). Briefly: blocking NAD cleavage by SARM1 SAM-TIR – cell lysate, NAD-Glo luminescence (AID 1508614;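 active means compound whose remaining NAD level is above about 45 nM, limit read from the data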). The settings on record: SAM-TIR HEK293T lysate NADase, at 1 µM, stronger effect = higher value.
The subject of assay [14] is F380Y. Briefly: BK channel mutant inhibitors and activators – cell-based, U2OS BacMam, thallium flux, beta subunits, selectivity assay, profiling panel (AID 1259406).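 Further: initial slope of Thallos dye fluorescence rise after thallium is added; log ratio against the mean of 0.3% DMSO vehicle wells on the same plate.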 The note with it: U2OS BacMam BK variants, at 30 µM.
Assay [15] concerns F380Y/beta1. The assay is described as above. The note with it: U2OS BacMam BK variants, at 30 µM.
In assay [16] the test system is F380Y/beta2Delta. The description is as above. The note with it: U2OS BacMam BK variants, at 30 µM.
Assay [17] concerns F380Y/beta4. Described as above. The settings on record: U2OS BacMam BK variants, at 30 µM.
The target of assay [18] is Calcium-activated potassium channel subunit alpha-1 (Homo sapiens) + Leucine-rich repeat-containing protein 26 (Homo sapiens) (UniProt Q12791+Q2I0M4). The description is as above. The settings on record: U2OS BacMam BK variants, F380Y/Slo1WT/gamma1, at 30 µM.
Assay [19] deals with R275C. Described as above. The settings on record: U2OS BacMam BK variants, at 30 µM.
[20] abbreviates: measured here: epithelial PC-3E GFP cell survival.
Where [21] appears, read: measured here: mesenchymal TEM4-18 mCherry cell survival.
The mark [22] stands for this setting: stronger effect = lower value, cell number ratio, induced over uninduced.
[23] abbreviates: measured here: relative caspase fold change +Dox/-Dox.
Where [24] appears, read: measured here: total cells with miR-34 induction, stronger effect = lower value.
Where [25] appears, read: measured here: total cells without miR-34 induction.
Setting [26] is: MELAS cybrid survival, CellTiter-Glo 48 h, stronger effect = higher value.
[27] abbreviates: Rieske KO mouse fibroblast survival, CellTiter-Glo 72 h.

Chain of NAD(+) hydrolase SARM1 (Homo sapiens) (Q6SZW1 whole entry, looked up): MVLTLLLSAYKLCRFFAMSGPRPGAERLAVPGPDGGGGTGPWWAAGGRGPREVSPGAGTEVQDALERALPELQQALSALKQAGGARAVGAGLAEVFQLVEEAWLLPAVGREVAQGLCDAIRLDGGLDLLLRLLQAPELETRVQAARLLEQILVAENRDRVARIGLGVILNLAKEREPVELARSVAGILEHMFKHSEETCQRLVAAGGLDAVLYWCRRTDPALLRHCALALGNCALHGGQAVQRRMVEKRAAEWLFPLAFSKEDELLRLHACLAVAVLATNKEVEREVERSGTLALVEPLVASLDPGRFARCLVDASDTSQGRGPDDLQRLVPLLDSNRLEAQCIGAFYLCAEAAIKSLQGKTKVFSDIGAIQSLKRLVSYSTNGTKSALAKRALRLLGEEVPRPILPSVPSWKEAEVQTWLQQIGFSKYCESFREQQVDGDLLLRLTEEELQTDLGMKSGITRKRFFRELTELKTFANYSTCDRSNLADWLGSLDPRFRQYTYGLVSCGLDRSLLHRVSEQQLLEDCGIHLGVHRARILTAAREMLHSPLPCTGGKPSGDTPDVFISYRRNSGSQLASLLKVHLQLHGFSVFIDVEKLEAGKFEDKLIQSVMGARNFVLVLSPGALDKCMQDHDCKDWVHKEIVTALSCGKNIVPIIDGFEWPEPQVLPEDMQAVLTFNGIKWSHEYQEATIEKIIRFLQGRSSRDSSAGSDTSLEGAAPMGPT
Chain of 6-phosphogluconate dehydrogenase, decarboxylating (Homo sapiens) (P52209 whole entry, looked up): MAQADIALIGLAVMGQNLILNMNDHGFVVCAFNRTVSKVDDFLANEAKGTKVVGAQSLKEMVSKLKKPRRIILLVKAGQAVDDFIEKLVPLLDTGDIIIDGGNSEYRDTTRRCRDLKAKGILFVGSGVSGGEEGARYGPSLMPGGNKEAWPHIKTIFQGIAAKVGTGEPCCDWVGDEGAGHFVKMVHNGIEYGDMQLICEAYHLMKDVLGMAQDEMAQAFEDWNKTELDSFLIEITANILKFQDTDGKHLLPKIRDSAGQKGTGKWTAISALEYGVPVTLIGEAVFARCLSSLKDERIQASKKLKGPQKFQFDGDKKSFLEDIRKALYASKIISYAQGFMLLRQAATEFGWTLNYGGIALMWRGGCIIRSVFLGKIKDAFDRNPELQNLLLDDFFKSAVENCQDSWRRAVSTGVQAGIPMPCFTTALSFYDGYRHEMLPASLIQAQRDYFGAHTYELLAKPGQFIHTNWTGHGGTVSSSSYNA
Chain of Calcium-activated potassium channel subunit alpha-1 (Homo sapiens) + Leucine-rich repeat-containing protein 26 (Homo sapiens) (Q2I0M4 whole entry, looked up, one chain of several): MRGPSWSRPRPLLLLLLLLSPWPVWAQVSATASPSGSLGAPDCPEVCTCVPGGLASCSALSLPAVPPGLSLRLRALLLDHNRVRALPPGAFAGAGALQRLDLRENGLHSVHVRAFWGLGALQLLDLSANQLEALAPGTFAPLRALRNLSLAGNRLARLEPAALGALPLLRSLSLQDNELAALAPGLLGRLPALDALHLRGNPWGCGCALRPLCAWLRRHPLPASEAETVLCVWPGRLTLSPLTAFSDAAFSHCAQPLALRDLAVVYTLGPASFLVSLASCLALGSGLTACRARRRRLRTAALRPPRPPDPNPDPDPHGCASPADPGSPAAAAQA

With `OC(CCN1CCCC1)(c1ccccc1)C1CCCCC1` (stereo unspecified), the nuclear beta-catenin stimulation in assay [1] (at 10 µM) was 4.7% (inactive); in assay [1] (stimulation, at 2 µM), 4.9%. Besides, the insulin secretion stimulation in [2] was 6.4% (inactive). Moreover, the viability decrease in assay [3] was -95.6% (inactive). Besides, the tube area decrease in assay [4] is -12.4% (inactive). The GLP1 secretion stimulation in assay [5] is 3.4% (inactive). In addition, the inhibition of viability in assay [6] was 17.1% (inactive). Moreover, the results for the viability decrease (inhibition) in assay [7] and in assay [8] were 22.1% (inactive) and 10.7% (inactive), respectively. Besides, the inhibition in assay [9] was -21.9% (inactive). Further, the red/green cell ratio (normalised) in [10] is 1.05 (inactive). The normalised cell number in assay [10] (setting [20]) is 0.98; in assay [10] (setting [21]) it was 1.03. The fold change was 0.976 (inactive) and 0.849 (inactive) and 0.894 (inactive) in [11] (setting [22]); 1.12 and 3.13 and 3.87 in assay [11] (setting [23]). For the same compound, the cell count in assay [11] (setting [24]) is 10200 and 8600 and 10900; in [11] (setting [25]), 10400 and 10100 and 12200. Besides, the z-score in assay [12] (setting [26]) was 0.381 (inactive); in assay [12] (setting [27]), 0.369. For the same compound, the remaining NAD in [13] is 10 nM (inactive). In addition, the log fold change Tl+ flux was 0.0696 (inactive) in assay [14]; 0.0373 (inactive) in assay [15]; 0.106 (active) in [16]; 0.131 (active) in assay [17]; 0.011 (inactive) in [18]; 0.00132 (inactive) in assay [19].
Regarding `CCc1cccc2c3c([nH]c12)C(CC)(CC(=O)O)OCC3` (stereo unspecified), the nuclear beta-catenin stimulation is 0.9% (inactive) in assay [1] (at 10 µM) and 0.3% in assay [1] (stimulation, at 2 µM). Also, in assay [2], the insulin secretion stimulation is -0.3% (inactive). In [3], the viability decrease is -31.2% (inactive). In addition, the tube area decrease in [4] was -16.6% (inactive). In addition, the GLP1 secretion stimulation in assay [5] is -0.9% (inactive). The inhibition of viability in assay [6] is 1.5% (inactive). Moreover, the viability decrease (inhibition) is -4.5% (inactive) in assay [7] and -11.6% (inactive) in assay [8]. Also, the inhibition in assay [9] was -23.2% (inactive). Besides, the red/green cell ratio (normalised) in assay [10] is 1.13 (inactive). The normalised cell number in [10] (setting [20]) was 0.9; in [10] (setting [21]), 1.03. Besides, the values for the z-score in [12] (setting [26]) and in assay [12] (setting [27]) were -0.968 (inactive) and -0.359, respectively. Also, in [13], the remaining NAD was 10 nM (inactive). For the same compound, the log fold change Tl+ flux was 0.0338 (inactive) in assay [14]; 0.0385 (inactive) in assay [15]; -0.0224 (inactive) in assay [16]; -0.00239 (inactive) in assay [17]; 0.00932 (inactive) in assay [18]; 0.0181 (inactive) in assay [19].
As to `Cc1ccccc1C(OCCN(C)C)c1ccccc1` (stereo unspecified), the nuclear beta-catenin stimulation in [1] (at 10 µM) was 0.6% (inactive); in assay [1] (stimulation, at 2 µM) it was 1.7%. Also, the insulin secretion stimulation in assay [2] is 39.3% (active). Moreover, in assay [3], the viability decrease is -86.6% (inactive). Moreover, in [4], the tube area decrease was 2.8% (inactive). Besides, the GLP1 secretion stimulation in assay [5] was 2.1% (inactive). Also, the inhibition of viability in assay [6] is 8.67% (inactive). Moreover, the viability decrease (inhibition) was 45.8% (inactive) in assay [7] and -5% (inactive) in [8]. Also, the inhibition in [9] is 5.27% (inactive). Moreover, the red/green cell ratio (normalised) in assay [10] was 1.09 (inactive). Moreover, the normalised cell number in assay [10] (setting [20]) was found to be 0.78; in assay [10] (setting [21]), 0.85. For the same compound, the z-score in assay [12] (setting [26]) was -0.259 (inactive) and -1.08 (inactive); in assay [12] (setting [27]), -0.358 and 0.0536. For the same compound, the remaining NAD in [13] was 10 nM (inactive). In addition, the log fold change Tl+ flux in assay [14] was 0.0933 (inactive) and 0.0755 (inactive); in [15], 0.00351 (inactive) and 0.0509 (inactive); in assay [16] it was 0.0734 (inactive) and 0.0188 (inactive); in assay [17], 0.102 (inactive) and 0.0432 (inactive); in assay [18], -0.00307 (inactive) and 0.0363 (inactive); in [19], 0.02 (inactive) and -0.0278 (inactive).
As to `O=S(=O)(O)CCS`, the nuclear beta-catenin stimulation in [1] (at 10 µM) is 1.9% (inactive); in [1] (stimulation, at 2 µM) it was 1.8%. For the same compound, the insulin secretion stimulation in [2] is 1.6% (inactive). In addition, the viability decrease in assay [3] was 4.9% (inactive). The tube area decrease in assay [4] is 11.9% (inactive). Further, in assay [5], the GLP1 secretion stimulation is 2.6% (inactive). The inhibition of viability in assay [6] was -4.57% (inactive). The viability decrease (inhibition) was -2.4% (inactive) in assay [7] and -8.8% (inactive) in assay [8]. For the same compound, the inhibition in assay [9] was 6.93% (inactive). In addition, the red/green cell ratio (normalised) in assay [10] was 1 (inactive). Also, the normalised cell number in [10] (setting [20]) was 1.08; in [10] (setting [21]), 1.09. Further, the fold change is 0.934 (inactive) and 0.882 (inactive) in assay [11] (setting [22]); 3.36 and 0.596 and 4.13 in assay [11] (setting [23]). Besides, the cell count in assay [11] (setting [24]) is 9790 and 9090 and 11400; in assay [11] (setting [25]), 10500 and 9730 and 12900. Further, the z-score in assay [12] (setting [26]) is -0.16 (inactive) and 0.426 (inactive); in assay [12] (setting [27]), 0.659 and -0.304. In addition, the remaining NAD in [13] was 10 nM (inactive). The log fold change Tl+ flux in assay [14] was -0.0468 (inactive); in assay [15], 0.0507 (inactive); in [16], 0.0371 (inactive); in [17], 0.00454 (inactive); in assay [18], 0.0089 (inactive); in assay [19] it was 0.029 (inactive).
